Assays:
Details in all cases: inducer concentration 5 mM; 6 h; Cupriavidus necator H16; minimal medium + 0.4% gluconate
[1] = tested on: AcoR/P_H16_RS19445 acetoin biosensor (pEH052); assay: relative induction of RFP reporter vs primary effector (background-corrected); higher = stronger activation of the biosensor
Method: (§1)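 C. necator H16 strains, each carrying one of 21 transcription factor/inducible promoter–mRFP biosensor plasmids, were grown in minimal medium in 96-well plates (robotic platform). Each was exposed to 46 structurally or metabolically related compounds at 5 mM at 30 °C. OD-normalised RFP fluorescence was read 6 h later and expressed as relative induction (%) = 100 × (FL compound − FL uninduced)/(FL primary inducer − FL uninduced); mean of n=4.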

[2] = tested on: AraC/P_araBAD L-arabinose biosensor (pEH176); assay: as above
Method: as §1

[3] = tested on: BenM/P_H16_RS09790 benzoate biosensor (pEH148); assay: as above
Method: as §1

[4] = tested on: FdsR/P_H16_RS03165 formate biosensor (pEH134); assay: as above
Method: as §1

[5] = tested on: GabR/P_H16_RS23655 GABA biosensor (pEH256); assay: as above
Method: as §1

[6] = tested on: HpdR/P_H16_RS18295 3-hydroxypropanoate biosensor (pEH010); assay: as above
Method: as §1

[7] = tested on: KynR/P_H16_RS14030 L-kynurenine biosensor (pEH136); assay: as above
Method: as §1

[8] = tested on: NahR/P_H16_RS08125 salicylate biosensor (pEH042); assay: as above
Method: as §1

[9] = tested on: OapR/P_H16_RS01330 beta-alanine biosensor (pEH147); assay: as above
Method: as §1

[10] = tested on: PcaQ/P_H16_RS30145 3,4-dihydroxybenzoate biosensor (pEH161); assay: as above
Method: as §1

[11] = tested on: PhgR/P_H16_RS05530 phenylglyoxylate biosensor (pEH155); assay: as above
Method: as §1

[12] = tested on: PhhR/P_H16_RS18365 L-phenylalanine biosensor (pEH137); assay: as above
Method: as §1

[13] = tested on: SauR/P_H16_RS13695 sulfonatoacetate biosensor (pEH157); assay: as above
Method: as §1

[14] = tested on: TtdR/P_H16_RS10665 tartrate biosensor (pEH083); assay: as above
Method: as §1

[15] = tested on: XdhR/P_H16_RS05055 xanthine biosensor (pEH154); assay: as above
Method: as §1

[16] = tested on: heterologous inducible system pEH002 (rhamnose/acrylate/cumate/itaconate set); assay: as above
Method: as §1

[17] = tested on: heterologous inducible system pEH020 (rhamnose/acrylate/cumate/itaconate set); assay: as above
Method: as §1

[18] = tested on: heterologous inducible system pEH040 (rhamnose/acrylate/cumate/itaconate set); assay: as above
Method: as §1

[19] = tested on: heterologous inducible system pEH086 (rhamnose/acrylate/cumate/itaconate set); assay: as above
Method: as §1

[20] = tested on: AcoR/P_H16_RS19445 acetoin biosensor (pEH052); assay: relative induction of RFP reporter vs primary effector; higher = stronger activation
Method: (§2)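 Orthogonality screen of 21 primary inducers against 21 transcription factor/inducible promoter–mRFP biosensors in C. necator H16 in minimal medium, robotic 96-well format, 5 mM inducer, 30 °C. OD-normalised RFP fluorescence was read 6 h later and expressed as relative induction (%) = 100 × (FL compound − FL uninduced)/(FL primary inducer − FL uninduced); mean of n=4. Cognate pairs (100% by definition) omitted.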

[21] = tested on: AraC/P_araBAD L-arabinose biosensor (pEH176); assay: as above
Method: as §2

[22] = tested on: BadR/P_H16_RS27200 cyclohexanecarboxylate biosensor (pEH159); assay: as above
Method: as §2

[23] = tested on: BenM/P_H16_RS09790 benzoate biosensor (pEH148); assay: as above
Method: as §2

[24] = tested on: FdsR/P_H16_RS03165 formate biosensor (pEH134); assay: as above
Method: as §2

[25] = tested on: GabR/P_H16_RS23655 GABA biosensor (pEH256); assay: as above
Method: as §2

[26] = tested on: HpdA/P_H16_RS24175 L-tyrosine biosensor (pEH158); assay: as above
Method: as §2

[27] = tested on: NahR/P_H16_RS08125 salicylate biosensor (pEH042); assay: as above
Method: as §2

[28] = tested on: PcaQ/P_H16_RS30145 3,4-dihydroxybenzoate biosensor (pEH161); assay: as above
Method: as §2

[29] = tested on: PhgR/P_H16_RS05530 phenylglyoxylate biosensor (pEH155); assay: as above
Method: as §2

[30] = tested on: SauR/P_H16_RS13695 sulfonatoacetate biosensor (pEH157); assay: as above
Method: as §2

[31] = tested on: TtdR/P_H16_RS10665 tartrate biosensor (pEH083); assay: as above
Method: as §2

[32] = tested on: XdhR/P_H16_RS05055 xanthine biosensor (pEH154); assay: as above
Method: as §2

[33] = tested on: heterologous L-rhamnose-inducible system; assay: as above
Method: as §2

[34] = tested on: heterologous acrylate-inducible system; assay: as above
Method: as §2

[35] = tested on: heterologous cumate-inducible system; assay: as above
Method: as §2

[36] = tested on: heterologous itaconate-inducible system; assay: as above
Method: as §2

[37] = tested on: OapR/P_H16_RS01330 beta-alanine biosensor (pEH147); assay: as above
Method: as §2
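Throughout, for relative induction of RFP reporter vs primary effector (background-corrected): RFP excited at 585 nm with emission read at 620 nm, culture medium blanks subtracted from fluorescence and absorbance prior to normalisation.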

Compound: O=C(O)C1=C[C@@H](O)[C@@H](O)[C@H](O)C1 [shikimate]
- relative induction of RFP reporter [1]: 0.0178%
- relative induction of RFP reporter [2]: -0.00161%
- relative induction of RFP reporter [3]: -0.000316%
- relative induction of RFP reporter [4]: -2.48%
- relative induction of RFP reporter [5]: -0.317%
- relative induction of RFP reporter [6]: 1.03%
- relative induction of RFP reporter [7]: -0.0973%
- relative induction of RFP reporter [8]: 0.00146%
- relative induction of RFP reporter [9]: 0.246%
- relative induction of RFP reporter [10]: 2.49%
- relative induction of RFP reporter [11]: -0.587%
- relative induction of RFP reporter [12]: 0.165%
- relative induction of RFP reporter [13]: 0.0792%
- relative induction of RFP reporter [14]: -0.0735%
- relative induction of RFP reporter [15]: -0.446%
- relative induction of RFP reporter [16]: -0.00769%
- relative induction of RFP reporter [17]: -0.782%
- relative induction of RFP reporter [18]: -0.0558%
- relative induction of RFP reporter [19]: 0.188%

Compound: NCCC(=O)O [β-alanine]
- relative induction of RFP reporter [20]: -2.32%
- relative induction of RFP reporter [21]: -0.0067%
- relative induction of RFP reporter [22]: -0.428%
- relative induction of RFP reporter [23]: -0.0408%
- relative induction of RFP reporter [24]: -3.65%
- relative induction of RFP reporter [25]: -1.1%
- relative induction of RFP reporter [26]: -0.165%
- relative induction of RFP reporter [27]: 0.0063%
- relative induction of RFP reporter [28]: -0.208%
- relative induction of RFP reporter [29]: -0.344%
- relative induction of RFP reporter [30]: -0.0116%
- relative induction of RFP reporter [31]: 0.268%
- relative induction of RFP reporter [32]: -0.793%
- relative induction of RFP reporter [33]: 0.0016%
- relative induction of RFP reporter [34]: -2.33%
- relative induction of RFP reporter [35]: -1.44%
- relative induction of RFP reporter [36]: -0.489%

Compound: O=C(O)C1CCCCC1 [cyclohexane-1-carboxylate]
- relative induction of RFP reporter [20]: 2.02%
- relative induction of RFP reporter [21]: -0.0317%
- relative induction of RFP reporter [24]: -8.69%
- relative induction of RFP reporter [25]: -0.578%
- relative induction of RFP reporter [26]: -0.0345%
- relative induction of RFP reporter [27]: -0.0105%
- relative induction of RFP reporter [37]: -0.348%
- relative induction of RFP reporter [28]: -0.211%
- relative induction of RFP reporter [29]: -0.472%
- relative induction of RFP reporter [30]: 0.0396%
- relative induction of RFP reporter [31]: 2.19%
- relative induction of RFP reporter [32]: 0.127%
- relative induction of RFP reporter [33]: -0.00651%
- relative induction of RFP reporter [34]: -0.97%
- relative induction of RFP reporter [35]: 2.49%
- relative induction of RFP reporter [36]: 0.233%

Compound: O=C(O)C(O)C(O)C(=O)O (centres undefined) [tartrate]
- relative induction of RFP reporter [20]: 0.491%
- relative induction of RFP reporter [21]: -0.00769%
- relative induction of RFP reporter [22]: -0.687%
- relative induction of RFP reporter [23]: 0.00705%
- relative induction of RFP reporter [24]: -1.89%
- relative induction of RFP reporter [25]: 0.312%
- relative induction of RFP reporter [26]: -0.0207%
- relative induction of RFP reporter [27]: 0.0221%
- relative induction of RFP reporter [37]: -0.132%
- relative induction of RFP reporter [28]: 0.0285%
- relative induction of RFP reporter [29]: -0.242%
- relative induction of RFP reporter [30]: 0.033%
- relative induction of RFP reporter [32]: -0.458%
- relative induction of RFP reporter [33]: 0.0177%
- relative induction of RFP reporter [34]: -0.36%
- relative induction of RFP reporter [35]: -0.8%
- relative induction of RFP reporter [36]: 0.359%

Reference: the supplement of paper PMC7057948, “A genome-wide approach for identification and characterisation of metabolite-inducible systems” (Nature Communications, 2020)
